Test results reported in PubChem BioAssay (EPA / NIEHS).
Records with an inconclusive call do not appear. Activity calls are given as the source filed them. How the source made its calls, unless noted: active means hit-call score of the fitted dose curve at least 0.9, where 1 is the maximum; inactive means score below 0.9.

Tests used:
[1] = ATG_PBREM_CIS: Attagene CIS-FACTORIAL HepG2 Assay for human Phenobarbital-responsive Enhancer Module (PBREM) (AID 2282955); settings: HepG2 PBREM cis-reporter, Attagene multiplexed transcription; actives raise or lower the signal
In short: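 Measures endogenous factor action on a phenobarbital-responsive enhancer module. HepG2 transiently carrying cis reporters, 24 h treatment, mRNA read-out by RT-PCR plus capillary electrophoresis.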

[2] = target: Paired box protein Pax-6 (Homo sapiens) (UniProt P26367); experiment: ATG_Pax6_CIS: Attagene CIS-FACTORIAL HepG2 Assay for human Paired Box 6 (PAX6) (AID 2282956); settings: HepG2 CIS-FACTORIAL PAX6 reporter transcription, RNA readout; actives raise or lower the signal
In short: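 Multiplexed cis-reporter HepG2 system; 24 h treatment; reporter mRNA read by RT-PCR/CE fluorescence; bidirectional fit vs DMSO.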

[3] = ATG_RORE_CIS: Attagene CIS-FACTORIAL HepG2 Assay for human RAR-related Orphan Receptor Element (RORE) (AID 2282959); settings: HepG2 Attagene cis-factorial RORE reporter, mRNA; actives raise or lower the signal
In short: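 A 24-hour exposure of transfected HepG2 hepatoma cells precedes RNA isolation and reporter RT-PCR. Labeled products are digested with HpaI and resolved by capillary electrophoresis, with gain or loss of signal scored relative to DMSO.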

[4] = ATG_Sox_CIS: Attagene CIS-FACTORIAL HepG2 Assay for human SRY-box transcription factor (SOX) (AID 2282960); settings: HepG2 Attagene cis-factorial SOX reporter, mRNA; actives raise or lower the signal
In short: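 HepG2, cis reporter units, 24 h exposure. Reporter mRNA: RT-PCR → FAM labelling → HpaI → CE fluorescence. Bidirectional fit vs DMSO.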

[5] = target: Transcription factor Sp1 (Homo sapiens) (UniProt P08047); experiment: ATG_Sp1_CIS: Attagene CIS-FACTORIAL HepG2 Assay for human Specificity Protein 1 (Sp1) (AID 2282961); settings: HepG2 Sp1 cis-reporter transcription, actives raise or lower the signal
In short: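 Liver-derived HepG2 cells, cis-element reporter library, 24 h treatment; RNA isolated, cDNA amplified with reporter-specific primers, FAM-labeled fragments sized on capillary analyzer. DMSO baseline, bidirectional curve fit.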

[6] = ATG_SREBP_CIS: Attagene CIS-FACTORIAL HepG2 Assay for human Sterol Regulatory Element Binding (SREBP) (AID 2282962); settings: HepG2 Attagene cis-factorial SREBP reporter, mRNA; actives raise or lower the signal
In short: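 mRNA induction of transfected cis-promoter reporters in HepG2 cells, 24 h post-dose. Detection: RT-PCR with 6-FAM-labelled products, HpaI digest, capillary electrophoresis. DMSO served as negative control and baseline.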

[7] = target: Signal transducer and activator of transcription 3 (Homo sapiens) (UniProt P40763); experiment: ATG_STAT3_CIS: Attagene CIS-FACTORIAL HepG2 Assay for human Signal Transducer and Activator of Transcription 3 (STAT3) (AID 2282963); settings: HepG2, Attagene cis-factorial STAT3 reporter transcription; actives raise or lower the signal
In short: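 After a 24 h compound incubation, total RNA from MRTU-transfected HepG2 cells was converted to cDNA and reporter sequences PCR-amplified, labelled and profiled by capillary electrophoresis. Gain and loss of signal were referenced to DMSO.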

[8] = ATG_TCF_b_cat_CIS: Attagene CIS-FACTORIAL HepG2 Assay for human T-Cell-Factor with beta-catenin (TCF/b-cat) (AID 2282965); settings: HepG2 TCF/beta-catenin cis-reporter transcription, actives raise or lower the signal
In short: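 Endogenous TCF/LEF activity read as reporter transcript level via RT-PCR and capillary electrophoresis fluorescence in transfected HepG2, 24 h exposure; gain or loss of signal fitted against DMSO controls.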

[9] = ATG_TAL_CIS: Attagene CIS-FACTORIAL HepG2 Assay for human TAL Basal Promoter (AID 2282966); settings: HepG2 Attagene cis-factorial TAL promoter reporter; actives raise or lower the signal;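 further: background control endpoint measuring basal TAL promoter reporter mRNA not a specific factor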
In short: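 Readout: reporter mRNA, fluorescence by CE. System: HepG2, transient multi-reporter transfection, endogenous TF activity. Exposure: 24 h. Analysis: bidirectional, DMSO-normalized; background control.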

[10] = ATG_TGFb_CIS: Attagene CIS-FACTORIAL HepG2 Assay for human Transforming Growth Factor (TGF) (AID 2282967); settings: HepG2 Attagene CIS TGFb reporter, mRNA transcription; actives raise or lower the signal
In short: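 HepG2 cells transiently transfected with cis-promoter-driven multiple reporter units measure endogenous TF activity; reporter mRNA quantified at 24 h by RT-PCR, FAM labeling, HpaI digestion and capillary electrophoresis. Bidirectional fit vs DMSO.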

[11] = target: Nuclear receptor subfamily 1 group I member 3 (Homo sapiens) (UniProt Q14994); experiment: ATG_CAR_TRANS: Attagene TRANS-FACTORIAL HepG2 Assay for human Constitutive Androstane Receptor (CAR) (AID 2282969; active means hit-call score of the fitted dose curve at least 0.9, where 1 is the maximum;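 further: activators raise reporter mRNA above DMSO so AC50 marks induction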); settings: HepG2 Attagene TRANS-FACTORIAL CAR reporter
In short: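 Readout is reporter mRNA induction, quantified by fluorescent primer extension and capillary electrophoresis after RT-PCR. Cells were HepG2 transiently carrying chimeric NR-Gal4 constructs with GAL4-UAS reporters, treated for 24 h; activity scored upward from DMSO.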

[12] = target: Estrogen receptor (Homo sapiens) (UniProt P03372); experiment: ATG_ERa_TRANS: Attagene TRANS-FACTORIAL HepG2 Assay for human Estrogen Receptor alpha (ERa) (AID 2282970; active means hit-call score of the fitted dose curve at least 0.9, where 1 is the maximum); settings: HepG2 Attagene TRANS ERa GAL4 reporter, mRNA
In short: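 Transactivation via ERa-Gal4 chimera in HepG2; 24 hour incubation; reporter mRNA detected by fluorescence RT-PCR and capillary electrophoresis.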

[13] = target: Steroid hormone receptor ERR1 (Homo sapiens) (UniProt P11474); experiment: ATG_ERRa_TRANS: Attagene TRANS-FACTORIAL HepG2 Assay for human Estrogen-Related Receptor alpha (ERRa) (AID 2282971; active means hit-call score of the fitted dose curve at least 0.9, where 1 is the maximum); settings: HepG2 Attagene TRANS reporter, ERRa transactivation
In short: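 HepG2 cells were transiently transfected with multiple GAL4-UAS reporter units, then dosed with compound for 24 h. Total RNA was reverse-transcribed, reporter cDNA PCR-amplified and fluorescently labelled, and fragments resolved by capillary electrophoresis; induction was compared with DMSO.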

[14] = target: X-box-binding protein 1 (Homo sapiens) (UniProt P17861); experiment: ATG_Xbp1_CIS: Attagene CIS-FACTORIAL HepG2 Assay for human X-box Binding Protein 1 (XBP1) (AID 2282972); settings: HepG2 XBP1 cis-element reporter, Attagene multiplex; actives raise or lower the signal
In short: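 Fluorescence-labelled cDNA fragments from reporter transcripts, separated by capillary electrophoresis, give the signal. Source: HepG2 cells transfected with promoter-driven reporter units, harvested 24 h post-dose. DMSO served as reference for bidirectional curve fitting.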

[15] = ATG_GAL4_TRANS: Attagene TRANS-FACTORIAL HepG2 Assay for GAL4 (Internal Marker) (AID 2282976; active means hit-call score of the fitted dose curve at least 0.9, where 1 is the maximum); settings: HepG2 Attagene TRANS GAL4 internal marker reporter
In short: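 Fluorescence from capillary electrophoresis of labelled RT-PCR products quantifies reporter mRNA induction after 24 h dosing of HepG2 cells carrying transfected GAL4-UAS reporter transcription units. Vehicle DMSO serves as baseline.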

[16] = ATG_PXRE_CIS: Attagene CIS-FACTORIAL HepG2 Assay for human Pregnane X Receptor Element (PXRE) (AID 2282957); settings: HepG2 Attagene CIS-FACTORIAL PXRE reporter, mRNA; actives raise or lower the signal
In short: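 Transiently transfected HepG2 cells were dosed and incubated for 24 h. RNA was then isolated, DNase-treated, reverse-transcribed and reporter sequences amplified. Labeled, HpaI-digested fragments were quantified by capillary electrophoresis against DMSO.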

[17] = ATG_M_19_TRANS: Attagene TRANS-FACTORIAL HepG2 Assay for M19 Transcription Factor (Internal Marker) (AID 2282974; active means hit-call score of the fitted dose curve at least 0.9, where 1 is the maximum); settings: HepG2 Attagene TRANS-FACTORIAL M19 internal marker reporter
In short: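 Transfected HepG2 (GAL4-UAS MRTUs), 24 h compound, TriZol RNA, DNase-treated RT, reporter PCR, FAM label, HpaI digest, CE fluorescence; gain vs DMSO.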

[18] = ATG_TA_CIS: Attagene CIS-FACTORIAL HepG2 Assay for human TA Basal Promoter (AID 2282964); settings: HepG2 Attagene CIS-factorial TA basal promoter reporter; actives raise or lower the signal
In short: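 HepG2 cells transiently transfected with multiple reporter units under cis promoter elements, reporting endogenous transcription factor activity; this endpoint tracks the TA basal promoter as background control. Reporter mRNA after 24 h dosing measured by RT-PCR/capillary electrophoresis; bidirectional fits versus DMSO.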

[19] = ATG_VDRE_CIS: Attagene CIS-FACTORIAL HepG2 Assay for human Vitamin D Receptor Element (VDRE) (AID 2282968); settings: HepG2 VDRE cis-reporter transcription, actives raise or lower the signal
In short: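 In transiently transfected HepG2 liver cells, gain or loss of reporter mRNA after 24 h exposure is scored relative to DMSO, using fluorescence detection by capillary electrophoresis of RT-PCR products.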

[20] = ATG_PPRE_CIS: Attagene CIS-FACTORIAL HepG2 Assay for human Peroxisome Proliferator-activated Response Element (PPRE) (AID 2282958); settings: HepG2 PPRE cis-element reporter, Attagene transcription factor profiling; actives raise or lower the signal
In short: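 PPRE activity in HepG2: transient cis-reporter transfection, 24 h compound incubation, reporter mRNA by RT-PCR and CE fluorescence; gain/loss fitted against DMSO.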

Measured: AC50

Estrogen receptor (Homo sapiens), sequence (P03372 whole entry, looked up, the tested form may be a part): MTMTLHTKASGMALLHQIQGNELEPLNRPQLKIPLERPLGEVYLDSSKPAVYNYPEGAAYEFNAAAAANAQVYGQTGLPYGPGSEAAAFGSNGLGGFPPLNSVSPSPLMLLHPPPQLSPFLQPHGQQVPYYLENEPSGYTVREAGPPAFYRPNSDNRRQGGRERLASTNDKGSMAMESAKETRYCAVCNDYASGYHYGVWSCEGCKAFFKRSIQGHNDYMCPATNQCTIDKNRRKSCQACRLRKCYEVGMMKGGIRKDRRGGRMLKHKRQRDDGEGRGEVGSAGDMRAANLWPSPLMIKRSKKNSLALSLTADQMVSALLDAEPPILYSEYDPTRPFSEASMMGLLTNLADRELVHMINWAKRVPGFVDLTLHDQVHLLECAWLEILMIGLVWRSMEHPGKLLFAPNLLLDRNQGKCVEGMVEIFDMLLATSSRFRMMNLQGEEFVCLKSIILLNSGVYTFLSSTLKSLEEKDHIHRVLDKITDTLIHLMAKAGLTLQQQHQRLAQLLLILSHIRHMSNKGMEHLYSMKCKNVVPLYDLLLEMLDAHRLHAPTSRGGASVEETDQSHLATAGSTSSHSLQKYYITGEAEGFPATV
Signal transducer and activator of transcription 3 (Homo sapiens), sequence (P40763 whole entry, looked up): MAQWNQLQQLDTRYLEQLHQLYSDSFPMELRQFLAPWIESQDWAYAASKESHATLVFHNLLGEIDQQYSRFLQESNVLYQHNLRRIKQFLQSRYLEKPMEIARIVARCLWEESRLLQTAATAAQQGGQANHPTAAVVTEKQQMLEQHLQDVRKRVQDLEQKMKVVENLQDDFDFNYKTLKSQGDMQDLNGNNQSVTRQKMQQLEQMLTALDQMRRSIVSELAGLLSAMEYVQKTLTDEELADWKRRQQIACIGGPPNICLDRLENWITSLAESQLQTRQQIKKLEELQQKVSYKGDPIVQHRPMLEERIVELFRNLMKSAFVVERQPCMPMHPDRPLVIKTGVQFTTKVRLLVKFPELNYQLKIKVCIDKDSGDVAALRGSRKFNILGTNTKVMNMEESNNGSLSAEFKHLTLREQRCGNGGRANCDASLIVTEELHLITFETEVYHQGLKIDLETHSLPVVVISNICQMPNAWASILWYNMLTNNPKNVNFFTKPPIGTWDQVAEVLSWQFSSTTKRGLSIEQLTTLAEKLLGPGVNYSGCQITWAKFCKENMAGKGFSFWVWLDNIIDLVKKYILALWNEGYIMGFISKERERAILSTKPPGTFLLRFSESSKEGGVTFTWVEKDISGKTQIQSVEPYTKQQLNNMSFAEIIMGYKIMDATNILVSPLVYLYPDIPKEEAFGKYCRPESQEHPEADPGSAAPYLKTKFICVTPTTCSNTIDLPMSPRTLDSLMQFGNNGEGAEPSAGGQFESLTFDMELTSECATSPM
Paired box protein Pax-6 (Homo sapiens), sequence (P26367 whole entry, looked up): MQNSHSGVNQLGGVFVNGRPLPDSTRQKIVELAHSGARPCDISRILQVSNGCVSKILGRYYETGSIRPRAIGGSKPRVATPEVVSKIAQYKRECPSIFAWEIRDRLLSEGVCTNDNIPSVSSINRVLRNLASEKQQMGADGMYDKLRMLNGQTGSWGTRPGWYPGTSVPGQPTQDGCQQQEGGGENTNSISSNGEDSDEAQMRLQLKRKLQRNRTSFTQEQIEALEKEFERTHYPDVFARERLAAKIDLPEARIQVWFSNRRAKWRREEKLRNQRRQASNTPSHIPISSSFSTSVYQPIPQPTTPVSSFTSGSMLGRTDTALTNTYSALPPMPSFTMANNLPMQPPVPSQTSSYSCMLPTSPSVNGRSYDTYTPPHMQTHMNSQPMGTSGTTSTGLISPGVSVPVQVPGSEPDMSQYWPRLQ
Nuclear receptor subfamily 1 group I member 3 (Homo sapiens), sequence (Q14994 whole entry, looked up, the tested form may be a part): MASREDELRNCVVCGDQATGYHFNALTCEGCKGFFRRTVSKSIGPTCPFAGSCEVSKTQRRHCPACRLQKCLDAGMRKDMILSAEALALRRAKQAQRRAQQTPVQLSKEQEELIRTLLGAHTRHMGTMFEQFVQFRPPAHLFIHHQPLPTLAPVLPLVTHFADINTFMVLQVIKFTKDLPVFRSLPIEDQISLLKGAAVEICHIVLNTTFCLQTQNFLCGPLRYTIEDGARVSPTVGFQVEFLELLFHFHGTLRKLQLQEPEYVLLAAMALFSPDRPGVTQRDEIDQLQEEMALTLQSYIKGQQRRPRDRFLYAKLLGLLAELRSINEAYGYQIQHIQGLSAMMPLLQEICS
Transcription factor Sp1 (Homo sapiens), sequence (P08047 whole entry, looked up, the tested form may be a part): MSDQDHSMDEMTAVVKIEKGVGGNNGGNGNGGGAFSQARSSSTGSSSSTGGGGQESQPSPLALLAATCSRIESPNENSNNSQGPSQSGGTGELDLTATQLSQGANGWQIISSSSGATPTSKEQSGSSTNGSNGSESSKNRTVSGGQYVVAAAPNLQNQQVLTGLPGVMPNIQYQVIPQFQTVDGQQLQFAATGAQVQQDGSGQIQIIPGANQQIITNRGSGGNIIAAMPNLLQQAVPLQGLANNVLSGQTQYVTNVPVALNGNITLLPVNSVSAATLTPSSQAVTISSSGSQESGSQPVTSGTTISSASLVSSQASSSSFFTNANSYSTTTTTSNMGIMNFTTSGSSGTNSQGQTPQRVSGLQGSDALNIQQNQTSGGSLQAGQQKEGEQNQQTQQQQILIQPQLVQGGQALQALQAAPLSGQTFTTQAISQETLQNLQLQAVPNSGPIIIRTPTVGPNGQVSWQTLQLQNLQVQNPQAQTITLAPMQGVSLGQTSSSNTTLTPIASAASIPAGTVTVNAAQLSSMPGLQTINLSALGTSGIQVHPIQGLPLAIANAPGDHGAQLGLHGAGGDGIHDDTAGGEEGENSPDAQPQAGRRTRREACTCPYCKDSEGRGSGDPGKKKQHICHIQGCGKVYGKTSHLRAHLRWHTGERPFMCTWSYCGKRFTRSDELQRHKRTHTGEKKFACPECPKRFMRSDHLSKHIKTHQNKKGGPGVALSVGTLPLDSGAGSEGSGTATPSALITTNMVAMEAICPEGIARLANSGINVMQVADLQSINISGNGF
X-box-binding protein 1 (Homo sapiens), sequence (P17861 whole entry, looked up, the tested form may be a part): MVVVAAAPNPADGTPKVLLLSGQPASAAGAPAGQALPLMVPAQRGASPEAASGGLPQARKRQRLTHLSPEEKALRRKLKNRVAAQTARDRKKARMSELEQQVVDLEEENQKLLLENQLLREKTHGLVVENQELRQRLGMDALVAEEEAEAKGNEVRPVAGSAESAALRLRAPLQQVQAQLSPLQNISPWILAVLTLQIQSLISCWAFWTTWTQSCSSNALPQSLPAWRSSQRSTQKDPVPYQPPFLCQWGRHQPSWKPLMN
Steroid hormone receptor ERR1 (Homo sapiens), sequence (P11474 whole entry, looked up, the tested form may be a part): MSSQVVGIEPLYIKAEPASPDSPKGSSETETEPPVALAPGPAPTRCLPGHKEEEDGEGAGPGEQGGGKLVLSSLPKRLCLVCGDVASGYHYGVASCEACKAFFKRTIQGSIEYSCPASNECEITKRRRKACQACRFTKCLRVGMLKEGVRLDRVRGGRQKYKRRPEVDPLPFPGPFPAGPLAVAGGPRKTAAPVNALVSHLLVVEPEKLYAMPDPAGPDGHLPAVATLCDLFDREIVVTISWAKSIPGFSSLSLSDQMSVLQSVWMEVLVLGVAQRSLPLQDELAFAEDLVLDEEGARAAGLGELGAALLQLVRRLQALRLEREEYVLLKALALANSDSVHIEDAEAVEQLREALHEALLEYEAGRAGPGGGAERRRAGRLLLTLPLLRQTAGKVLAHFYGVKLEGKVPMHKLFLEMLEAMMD

CC(C)c1ccc2ncccc2c1
not listed: [16] | [17] | [18] | [19] | [20]
inactive: all other assays above

C=C(C)[C@@H]1CC=C(C)CC1
not listed: [3] | [11] | [12] | [13] | [15] | [18] | [19] | [20]
inactive: all other assays above

CC(=O)OC(C)c1ccccc1 (centres undefined)
not listed: [7] | [11] | [12] | [13] | [16] | [17] | [20]
inactive: all other assays above

CC(C)CCCCCOC(=O)CS
active: [16] 11.8 µM
not listed: [4] | [7] | [11] | [12] | [13] | [17] | [19] | [20]
inactive: all other assays above

CCCCC1C(=O)N(c2ccccc2)N(c2ccccc2)C1=O
active: [16] 1.44 µM
not listed: [4] | [8] | [13] | [17] | [20]
inactive: all other assays above

CC1=CCC(C(C)C)C=C1 (centres undefined)
active: [16] 3.56 µM
not listed: [3] | [11] | [13] | [15] | [17] | [19] | [20]
inactive: all other assays above

CC(C)(C)N
not listed: [11] | [12] | [13] | [16] | [18]
inactive: all other assays above

CCCc1ccc(O)c(OC)c1
not listed: [4] | [11] | [12] | [13] | [15] | [16] | [17] | [20]
inactive: all other assays above

CC(CCC(=O)O)(c1ccc(O)cc1)c1ccc(O)cc1
not listed: [11] | [12] | [13] | [16] | [19]
inactive: all other assays above

COc1ccc(C(=O)c2ccccc2)c(O)c1
inactive: [5] | [6] | [7] | [9] | [14] | [17] | [15]
active: [1] 85.9 µM | [2] 149 µM | [20] 121 µM | [3] 100 µM | [18] 121 µM | [10] 156 µM | [12] 6.43 µM

CC(=O)OC1CCCCC1
not listed: [1] | [11] | [12] | [17]
inactive: all other assays above

CCCCCCC=O
active: [20] 81.6 µM | [12] 19 µM
not listed: [1] | [11] | [13] | [15] | [17]
inactive: all other assays above

CC(C)[N+](C)(CCOC(=O)C1c2ccccc2Oc2ccccc21)C(C)C
active: [20] 42.7 µM
not listed: [1] | [11] | [13]
inactive: all other assays above

CCCCCCCCCC(C)=O
not listed: [2] | [11] | [13]
inactive: all other assays above

Nc1ccc(Cl)c(N)c1
not listed: [1] | [11] | [13]
inactive: all other assays above

C=C(C)OC(C)=O
not listed: [2] | [17] | [20]
inactive: all other assays above

CCCCc1ccc(Cl)cc1
not listed: [1] | [11] | [13] | [17]
inactive: all other assays above

CC(=O)OCCc1ccccc1
not listed: [2] | [7] | [11] | [13] | [15] | [17]
inactive: all other assays above

CC(C)COC(=O)CC(C(=O)OCC(C)C)S(=O)(=O)O (centres undefined)
active: [16] 29.5 µM
not listed: [2] | [11] | [12] | [13] | [15] | [17]
inactive: all other assays above
